Source: PubChem BioAssay
PNC inhibitor: inhibitors of perinucleolar compartment assembly | PC3M PTB-GFP, PNC prevalence imaging, 16 h; hits give low values | activity change (PNC), negative = inhibition, % at 10 µM | actives 3.1% (n = 140,000) | AID 2417;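 active means readout at or below -70, meaning at least 70% loss of cells showing the perinucleolar compartment, a nuclear body marking cancer cells; inconclusive means readout between -30 and a set limit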;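 further: plate controls were DMSO wells for no effect and camptothecin positive control wells for full effect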
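Read-out is percentage of cells bearing a perinucleolar compartment, from automated 20x imaging of fixed, Hoechst-stained PC3M PTB-GFP cells. Cells were seeded 4 h, then exposed 16 h to compound (23 nl of library stock) in duplicate plates.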
Tau FP inhib: inhibitors of human tau fibril formation; P10636; K18 P301L tau heparin fibrillization, Alexa594 FP, 6 h; Potency, µM (titrated, usually from 57.7 µM), without a hit: at the top dose activity, negative = inhibition, hits mostly inhibitors; actives 0.39% (n = 280,000); further: potency means the concentration at half of the fitted maximal effect; nearly all actives have a fitted effect of over 55% in size
Target sequence (P10636 561-689 P618L limits assumed): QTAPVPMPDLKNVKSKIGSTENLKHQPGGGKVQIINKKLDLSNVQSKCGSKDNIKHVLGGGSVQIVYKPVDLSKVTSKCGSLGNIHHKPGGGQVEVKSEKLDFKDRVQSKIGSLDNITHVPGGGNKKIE
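Human K18 P301L fragment (15 uM unlabeled plus 0.24 uM Alexa 594-labeled) in 100 mM sodium acetate pH 7 with compound, aggregation induced by 20 uM heparin for 6 hr at 37 C. ThT (30 uM) added for 1 hr, then Alexa 594 FP read.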
Tau fluor counter: counter-screen for tau fibril formation inhibitors; tau K18 P301L Alexa594 fluorescence, heparin fibrillization; Potency, µM (doses to about 57.7 µM), inactives show at the highest dose activity change, negative = decrease; actives 0.93% (n = 280,000); further: potency means the concentration at half of the fitted maximal effect; nearly all actives have a fitted effect of over 55% in size
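Human tau K18 P301L (15 uM unlabeled, 0.24 uM Alexa 594-labeled) in 100 mM sodium acetate pH 7 with 20 uM heparin, 6 hr at 37 C. ThT 30 uM added, 1 hr ambient; Alexa 594 FP and total fluorescence read at 555/632 nm.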
TR SRC2 fluor cs: Texas Red fluorescence interference in TRb-SRC2 counter-screen; TRb/SRC2 Texas Red total fluorescence interference; Potency, µM (highest dose often 106 µM), for inactives: at the highest dose fluorescence change, negative = quenching; actives 0.29% (n = 280,000); AID 1479; active means well fitted curve in either direction with a large enough effect; inconclusive means small, poorly fitted or top-dose-only effect; further: potency means the concentration at half of the fitted maximal effect
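Human TRb ligand-binding domain at 0.6 uM with 20 nM Texas Red SRC2 peptide in Tris buffer containing 1 uM T3 and 5% DMSO, incubated with compound 5 h at ambient temperature. Total fluorescence (555/632 nm) calculated as parallel + 2 × perpendicular.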
Tau ThT inhib: blocks human tau fibril formation measured by thioflavin T | actives 2.1% (n = 270,000) | Potency, µM (top dose mostly 57.4 µM), inactives show top-dose activity, negative = inhibition, actives largely listed as inhibitors | recombinant tau K18 P301L (four-repeat tau fragment), heparin-induced fibrillization, ThT fluorescence | P10636 | AID 1460; further: potency means the concentration at half of the fitted maximal effect; nearly all actives have a fitted effect of over 55% in size
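Heparin-induced fibrillization of the P301L-mutant K18 repeat-domain fragment of human tau was followed by ThT binding in quantitative high-throughput format.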
TRb SRC2 PPI: TRbeta-SRC2 interaction inhibition. actives 0.065% (n = 280,000). Potency, µM (highest dose often 106 µM), for the others: top-dose activity change, negative = inhibition, actives largely listed as inhibitors. AID 1469. TRbeta-SRC2 peptide binding, fluorescence polarization; receptor liganded with 1 µM T3. P10828;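 further: potency means the concentration at half of the fitted maximal effect; plate controls were bound peptide for no effect and peptide without receptor for full effect; nearly all actives have a fitted effect of over 50% in size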
Target sequence (P10828 whole entry, looked up): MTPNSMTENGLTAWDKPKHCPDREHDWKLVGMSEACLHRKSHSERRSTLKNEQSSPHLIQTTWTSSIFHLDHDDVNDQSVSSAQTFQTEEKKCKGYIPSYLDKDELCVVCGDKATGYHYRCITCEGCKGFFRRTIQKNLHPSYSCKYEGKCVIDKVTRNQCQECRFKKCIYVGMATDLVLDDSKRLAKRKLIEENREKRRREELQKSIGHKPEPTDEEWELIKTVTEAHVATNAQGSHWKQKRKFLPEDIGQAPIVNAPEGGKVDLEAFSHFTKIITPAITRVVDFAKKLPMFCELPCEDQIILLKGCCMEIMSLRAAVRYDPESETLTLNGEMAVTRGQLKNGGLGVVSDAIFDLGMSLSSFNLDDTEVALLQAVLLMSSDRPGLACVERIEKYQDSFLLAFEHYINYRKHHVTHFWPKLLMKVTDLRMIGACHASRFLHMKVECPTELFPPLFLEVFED
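TRb LBD 0.6 uM + Texas Red SRC2 peptide 20 nM, 1 uM T3, Tris buffer w/ 5% DMSO; compound pinned, 5 h RT; FP read ex 555/em 632; normalized to unbound and bound controls.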
An asterisk follows results filed as active; ? = inconclusive; nt = no result shown; [ ] = remark or other dose. Most compounds without a hit are left out; they make up all but 4.6% or so of the library. Unless noted, the call rests on the fitted dose curve; in most records, active means well fitted curve in the direction sought with a large enough effect; inconclusive means small, poorly fitted or top-dose-only effect, or another doubt; inactive means no such curve, though single readings can be large; an effect the other way counts as inactive or inconclusive. Unless noted, on the % scale 0 is the no-effect control and ±100 the full control effect.

SMILES	PNC inhibitor	Tau FP inhib	Tau fluor counter	TR SRC2 fluor cs	Tau ThT inhib	TRb SRC2 PPI
COCCSc1ccccc1C(=O)N1CCCC1	12	-6%	0%	4%	1%	-18%
CC1=NNC(=O)/C1=C\c1cn(-c2ccccc2)nc1-c1ccc(F)cc1	nt	5%	-23%	-1%	20µM*	3%
Cc1ccc(NS(=O)(=O)c2ccc3c(c2)CCC(=O)N3)cc1C	nt	-9%	-11%	-3%	-3%	1%
NC(=O)Cc1ccc(Nc2nnc(-c3ccc(O)cc3)c3ccccc23)cc1	57	7%	-10%	0%	-8%	-2%
Cc1ccc(-c2[nH]nc(N)c2N=Nc2ccccc2C)cc1	35	-5%	11µM*[quencher]	0%	16µM*	-2%
C/C(CCC1CC(C)(C)OC1=O)=N\NC(N)=S (stereo not given)	nt	-1%	-2%	3%	-2%	5%
CCn1c(C)c(C(C)=O)c(N2CCN(C(c3ccccc3)c3ccccc3)CC2)nc1=S	nt	5%	3%	3%	4%	8%
Cc1ccc(C(=O)/C=C/Nc2cccc(O)c2)cc1	?	-2%	?	-1%	?	0%
COc1cc(OC)cc(C(=O)Nc2ccc3nc(N4CCC(C)CC4)cc(C)c3c2)c1	nt	?	4µM*[quencher]	-4%	?	4%
COc1ccc2[nH]c(C)c(CCNc3ccc(C(F)(F)F)cc3[N+](=O)[O-])c2c1	10	?	11µM*[quencher]	-1%	?	8%
O=C(O)CN1C(=O)/C(=C/c2ccsc2)SC1=S	nt	-6%	7%	0%	-13%	-10%
N#Cc1c(NC(=O)c2ccccc2Cl)n(Cc2ccccc2)c2nc3ccccc3nc12	?	?	-29%	-14%	14µM*	?
Cc1cc(C)c2cc(CN(CCO)C(c3nnnn3Cc3ccc(F)cc3)C(C)C)c(=O)[nH]c2c1 (stereo not given)	-30	4%	1%	0%	-13%	5%
COc1cc(C(C)=O)ccc1OCCN1CCC(Cc2ccccc2)CC1	nt	-4%	0%	-4%	0%	2%
CCCCCCCCCCCC(=O)c1c(O)cccc1O	nt	?	13µM*[quencher]	-1%	?	-1%
COC(=O)C1=C(C(=O)OC)[C@@H]2N(C)c3ccccc3[C@@]23C[C@@H](C(=O)OC)N(S(=O)(=O)c2c(C)noc2C)C3=N1	nt	-2%[11.6 µM]	-6%[11.6 µM]	0%[11.2 µM]	0%[11.5 µM]	6%[11.2 µM]
CCOC(=O)c1c(NC(=O)COc2ccc(CC)cc2)sc2c1CCCC2	nt	-1%	-6%	-7%	-14%	-2%
N#CC1=C(N)OC2=C(C(=O)CCC2)[C@]12C(=O)N(CC(N)=O)c1ccccc12	?	0%	-3%	-1%	-6%	5%
Cc1ccc(CS(=O)(=O)CCC(=O)NCC2CCCO2)cc1 (stereo not given)	-84*	0%	2%	-1%	-4%	-1%
COCC(C)NC(=O)c1cccc(Cl)c1 (stereo not given)	-29	1%	-4%	1%	-7%	-2%
c1ccc2ncccc2c1	nt	nt	nt	-2%	nt	3%
Nc1ncc(S(=O)(=O)N2CCN(c3ccccc3)CC2)cn1	nt	1%	6%	0.0056µM*[quencher]	5%	-19%
CN(C)c1cc(N/N=C/c2ccc(Cl)cc2)nc(N(C)C)n1	nt	-19%	?	-1%	14µM*	1%
C=CCN(CC=C)S(=O)(=O)c1ccc(NC(=O)COc2ccccc2OC)cc1	-88*	2%	-29%	3%	-15%	-1%
COc1ccc(CNc2oc(COc3ccc(Cl)cc3)nc2C#N)cc1	-11	2%	?	-1%	-16%	-2%
SMILES	PNC inhibitor	Tau FP inhib	Tau fluor counter	TR SRC2 fluor cs	Tau ThT inhib	TRb SRC2 PPI
Cc1ccc(-n2c(C)cc3c2CC(C)(C)CC3=O)cc1C	-85*	-6%	-13%	2%	-16%	-4%
CC1(C)CC(=O)C(CCCN2C(=O)c3ccccc3C2=O)C(=O)C1	9	3%	3%	0%	1%	-2%
COc1ccc(C/C(N)=N/n2cnnc2)cc1	15	-4%	2%	1%	4%	10%
O=C(CSc1nnc(CNc2ccccc2)o1)N1CCc2ccccc21	?	2%	-6%	0%	-6%	-8%
COc1ccc2ccccc2c1/C=N/N1C(=O)CSC1=S	nt	-11%	-29%	-21%	11µM*	28%
COc1ccc(/C=C/C(=O)c2ccc(O)cc2O)cc1OC	nt	-14%	-18%	0%	7.1µM*	-3%
COc1cccc(C(=O)C(C#N)=C(SC)SC)c1	nt	?	-19%	-1%	25µM*	-2%
COc1ccc(C(=O)/C=C/c2ccc(OC)cc2OC)c(O)c1	nt	-5%	-30%	-5%	18µM*	10%
Cc1[nH]nc2c1C1(C(=O)N(Cc3ccc(Cl)cc3)c3ccccc31)C(C#N)=C(N)O2 (stereo not given)	-12	-1%	-21%	0%	-7%	-12%
COc1cccc2[nH]c3c(=O)n(CCN(C)C)cnc3c12	-87*	-2%	-1%	-1%	-5%	0%
O=C1CCc2cc(S(=O)(=O)NC(Cc3ccccc3)C(=O)NC3CCCCC3)ccc2N1 (stereo not given)	-17	3%	-13%	-9%	-3%	-4%
COc1cc(CC(=O)Nc2cccc(SC)c2)cc(OC)c1OC	nt	-4%	-10%	-1%	-5%	11%
O=C(Cn1c(=O)n(Cc2ccco2)c(=O)c2sc3ccccc3c21)Nc1ccccc1C(F)(F)F	nt	-5%	-10%	1%	5%	-6%
Cc1[nH]n(-c2ccccc2)c(=O)c1N=Nc1ccc2c(c1)OCCO2	nt	-18%	?	-1%	3.5µM*	0%
Cc1ccc(C)c(N(C)S(=O)(=O)c2ccc3[nH]cc(C(=O)NC4CCCC4)c(=O)c3c2)c1	nt	16µM*	?	1%	5%	-8%
O=C(CNc1ccccc1)c1ccc([N+](=O)[O-])cc1	?	?	?	0%	14µM*	4%
CCOC(=O)C1(C)C=C(Nc2cccc(OC)c2)C(=O)N1c1ccccc1 (stereo not given)	nt	1%	-30%	-1%	?	-2%
COc1ccc(S(=O)(=O)N(CC(=O)Nc2cccnc2)c2ccccc2OC)cc1	-11	-2%	-10%	1%	1%	13%
O=C(NC(=S)N1CCN(c2ccc([N+](=O)[O-])cc2)CC1)c1ccco1	nt	-3%	-3%	-2%	?	-2%
